KDM5B inh – KDM5B demethylase inhibition; Q9UGL1; Potency, µM (series often up to 57.7 µM), most hits filed as inhibitors; 2.6% of 220,000 active; KDM5B demethylase, FDH-coupled NADH fluorescence (FDH is formaldehyde dehydrogenase); further: potency means the concentration at half of the fitted maximal effect; 0% is about no effect; nearly all actives have a fitted effect of over 70% in size
Target sequence (Q9UGL1 whole entry, looked up): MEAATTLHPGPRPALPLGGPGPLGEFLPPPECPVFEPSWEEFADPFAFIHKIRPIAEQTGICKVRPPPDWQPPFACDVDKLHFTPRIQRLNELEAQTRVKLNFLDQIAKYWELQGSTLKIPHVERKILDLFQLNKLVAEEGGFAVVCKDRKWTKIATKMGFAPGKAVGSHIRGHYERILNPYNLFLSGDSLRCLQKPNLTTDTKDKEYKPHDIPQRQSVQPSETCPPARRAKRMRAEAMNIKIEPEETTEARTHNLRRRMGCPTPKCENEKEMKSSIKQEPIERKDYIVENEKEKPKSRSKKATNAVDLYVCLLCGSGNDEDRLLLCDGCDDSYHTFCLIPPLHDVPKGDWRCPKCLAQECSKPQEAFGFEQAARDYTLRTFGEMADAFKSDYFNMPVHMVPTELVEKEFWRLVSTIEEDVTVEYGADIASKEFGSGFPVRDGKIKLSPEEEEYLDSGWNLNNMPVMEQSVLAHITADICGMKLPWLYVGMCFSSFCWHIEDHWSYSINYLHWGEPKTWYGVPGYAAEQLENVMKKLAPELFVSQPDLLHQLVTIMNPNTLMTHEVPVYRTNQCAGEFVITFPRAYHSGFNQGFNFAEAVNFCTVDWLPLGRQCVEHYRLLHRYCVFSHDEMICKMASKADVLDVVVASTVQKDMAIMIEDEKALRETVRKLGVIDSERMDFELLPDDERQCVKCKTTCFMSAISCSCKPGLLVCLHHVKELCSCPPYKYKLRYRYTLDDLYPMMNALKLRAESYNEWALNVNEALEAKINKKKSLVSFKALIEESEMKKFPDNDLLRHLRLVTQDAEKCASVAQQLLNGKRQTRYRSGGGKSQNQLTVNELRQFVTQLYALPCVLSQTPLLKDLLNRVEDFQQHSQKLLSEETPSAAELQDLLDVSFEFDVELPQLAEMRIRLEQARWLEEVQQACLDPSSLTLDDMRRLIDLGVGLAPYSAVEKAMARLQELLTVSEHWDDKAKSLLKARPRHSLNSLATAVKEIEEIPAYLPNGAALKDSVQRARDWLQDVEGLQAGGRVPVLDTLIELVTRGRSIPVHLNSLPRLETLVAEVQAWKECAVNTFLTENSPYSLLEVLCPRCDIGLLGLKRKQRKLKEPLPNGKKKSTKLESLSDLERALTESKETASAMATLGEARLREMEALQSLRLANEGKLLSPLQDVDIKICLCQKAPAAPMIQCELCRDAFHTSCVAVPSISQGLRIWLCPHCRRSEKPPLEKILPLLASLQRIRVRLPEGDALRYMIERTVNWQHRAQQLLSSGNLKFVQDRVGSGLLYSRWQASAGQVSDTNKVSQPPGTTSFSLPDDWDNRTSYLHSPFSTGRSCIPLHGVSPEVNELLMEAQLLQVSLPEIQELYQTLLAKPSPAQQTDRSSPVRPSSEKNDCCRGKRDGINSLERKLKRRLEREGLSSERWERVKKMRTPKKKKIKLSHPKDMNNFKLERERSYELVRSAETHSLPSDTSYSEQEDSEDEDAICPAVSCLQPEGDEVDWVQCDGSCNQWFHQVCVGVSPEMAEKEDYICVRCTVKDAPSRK
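Compound dilutions met 200 nM (final) KDM5BΔAP for 10 min at room temperature before substrate addition. The substrate mix held 12.5 µM H3K4me3 with cofactors 25 µM α-ketoglutarate and 50 µM Fe²⁺. NADH signal gain over 30 min defined activity.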
IP6K1 inhibitor – IP6K1 kinase inhibition | Q92551 | IP6K1 kinase, ADP-Glo luminescence, 2 h; active compounds read low | activity change, % (series mostly up to about 58 µM) | 0.81% of 140,000 active; in the data active means activity change below about -25%; further: on the % scale 0 is the no-effect control and ±100 the full control effect
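ADP-Glo luminescence measures ADP made by human IP6K1 during a 2 h RT reaction with ATP/IP6 (mix at 1.3 mM/130 uM); top library doses 57.5 and 19.1 uM final.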
* marks the source's active call; other numbers are inactive results; ! = a repeat was not active. A selection: hits, their analogues and other compounds. The true share with any hit is near 2.8%.

Screening COc1ccc(CN2C(=O)[C@@H]3C[C@@H](CN3Cc3ccc4c(c3)OCO4)Oc3ccccc32)cc1 returned KDM5B inh inactive and IP6K1 inhibitor 5.
`Cc1cc(C(=O)N2CCCCCCNC(=O)[C@@H]3CCCC[C@@H]32)nn1C` gave KDM5B inh inactive and IP6K1 inhibitor -5.
O=C(N1CCCC(c2nn[nH]n2)C1)C1(c2ccccc2)CC1 (stereo not drawn) was read as KDM5B inh inconclusive and IP6K1 inhibitor 15.
CC(C)NC(=O)NCC1Cn2cccc2CN1C (stereo not drawn) was read as KDM5B inh inconclusive and IP6K1 inhibitor -2.
For COc1ccc(-c2nc(C)nc3c2CCN(Cc2ccc(F)cc2)CC3)cc1 the results were KDM5B inh inactive and IP6K1 inhibitor -7.
Screening CN(CC1CCOCC1)C(=O)c1ccc(Br)cc1 returned KDM5B inh inactive and IP6K1 inhibitor 30.
Cc1oc(-c2ccccc2)nc1CC(=O)N1CCC(C(N)=O)CC1 was read as KDM5B inh inactive.
`COc1ccc(-c2cnc3[nH]cc(CC(=O)N4CCNC(=O)C4)c3c2)cc1` gave KDM5B inh 35µM* and IP6K1 inhibitor -12.
`CCOc1ccc(-c2cc3c(=O)n(CCNC(=O)c4ccc(Cl)cc4)ccn3n2)cc1` gave KDM5B inh inactive and IP6K1 inhibitor -10.
`C[C@H]1[C@@H]2[C@@H](O)C([C@H](C)C(=O)NCc3ccc(F)cc3)CC[C@@]2(C)CC[C@@H]1NC(=O)c1ccccc1` (stereo partly drawn) gave KDM5B inh inactive and IP6K1 inhibitor -5.
For O=c1ccc2ccc(OCc3nc(-c4ccc(Cl)cc4)no3)cc2o1 the results were KDM5B inh inactive.
CC(C)CN(Cc1nnc2cc(-c3nc(-c4ccccc4)no3)ccn12)CC(C)C was read as KDM5B inh inconclusive and IP6K1 inhibitor 18.
`O=C(NCCCc1ccccc1)c1ccc2nccn2c1` gave KDM5B inh 35µM* and IP6K1 inhibitor -5.
Screening Cc1ccc(NC(=O)Cn2cc(C#N)c3ccccc32)cc1F returned KDM5B inh inactive.
Screening O=C(NCC(F)F)c1cc(Br)cn2ccnc12 returned KDM5B inh 40µM* and IP6K1 inhibitor 6.
Screening O=C(NCc1nnc2cc(-c3nc(C4CC4)no3)ccn12)c1cccnc1 returned KDM5B inh 28µM* and IP6K1 inhibitor 6.
Screening CN(CC(=O)Nc1ccc2c(c1)OC1(CCCCC1)O2)Cc1ccsc1 returned KDM5B inh inactive.
Screening CC(O)c1cc2n(n1)CCN(C(=O)c1nc3ccccc3n(C)c1=O)C2 (stereo not drawn) returned KDM5B inh 25µM* and IP6K1 inhibitor 19.
For CCC(C)C(=O)Nc1c(C(=O)OC)n(CC2CCCO2)c2ncc(NC(C)CO)cc12 (stereo not drawn) the results were KDM5B inh 28µM* and IP6K1 inhibitor 12.
Screening Cc1oc(-c2ccc(OC(C)C)cc2)nc1Cn1ccn2nc3c(c2c1=O)CCCC3 returned KDM5B inh 28µM* and IP6K1 inhibitor 29.
For CN1CCCCC12Cc1ccccc1CN(C(=O)C1CCCC1)C2 (stereo not drawn) the results were KDM5B inh inactive and IP6K1 inhibitor -8.
Screening CC(C)CNC(=O)c1cc(C2CC2)nc2c1c(C1CCCN1)nn2C (stereo not drawn) returned KDM5B inh 79µM* and IP6K1 inhibitor 0.
For CCn1c(CO)nnc1C1CC(NC(=O)Cc2c[nH]c3ccccc23)C1 (stereo not drawn) the results were KDM5B inh inactive and IP6K1 inhibitor 8.
COc1ccc(CC(=O)N2CCC(C(=O)N3CCCC3c3nc4ccncc4[nH]3)CC2)cc1 (stereo not drawn) was read as IP6K1 inhibitor -9.
For CC1(C(=O)Nc2ccc(F)c(Cl)c2)COCc2cnc(Nc3ccccc3)nc21 (stereo not drawn) the results were KDM5B inh inconclusive and IP6K1 inhibitor 9.
`CN(c1cc(=O)c2ccnc(-c3ccccc3Oc3ccccc3)c2o1)C1CCOCC1` gave KDM5B inh inactive and IP6K1 inhibitor 16.
Cc1ccc(CN2CCNC(=O)C2CC(=O)N(CC(C)C)CC(C)C)cc1 (stereo not drawn) was read as KDM5B inh inconclusive and IP6K1 inhibitor -7.
`CC(C)(C)NS(=O)(=O)c1ccccc1-c1nc(N)nc2c1CCC2` gave KDM5B inh 22µM* and IP6K1 inhibitor 3.
For Cc1ccccc1NC(=O)N1CCC(N2CCCC(C(=O)N3CCCC3)C2)CC1 (stereo not drawn) the results were KDM5B inh 22µM* and IP6K1 inhibitor 16.
`Cc1nn2c(c1-c1ccccc1[S+](C)(=O)[O-])N(CCCc1ccccc1)CCC2` gave KDM5B inh 25µM* and IP6K1 inhibitor 24.
For CCc1cc2c(=O)c(-c3nc4ccccc4s3)coc2c(CN2CCCCC2)c1O the results were IP6K1 inhibitor -8.
CCc1ccc(S(=O)(=O)N2C[C@@H]3C(=O)N(C(CC)c4cccs4)C(=O)[C@@H]3C2)cc1 (stereo partly drawn) was read as KDM5B inh inactive and IP6K1 inhibitor 1.
For Cc1c(-c2ccccc2F)[nH]c2ccc(CNC(=O)CC3CCC(=O)N3)cc12 (stereo not drawn) the results were KDM5B inh 32µM* and IP6K1 inhibitor 7.
For O=C(NCCc1ccc(Cl)cc1)c1nc(-c2ccc(Cl)cc2)c2ccccn12 the results were KDM5B inh 25µM* and IP6K1 inhibitor 12.
For COCc1nc2nc(-c3ccccc3)c(-c3cccc(NC(C)=O)c3)cc2n1C the results were KDM5B inh inactive and IP6K1 inhibitor 16.
Screening Cc1nc(N2CCCCC2)ncc1C(=O)NC1CCOC2(CCOCC2)C1 (stereo not drawn) returned KDM5B inh inactive and IP6K1 inhibitor -8.
Screening CCNc1nc2c(s1)C(c1cccnc1)CC(=O)N2 (stereo not drawn) returned KDM5B inh inconclusive and IP6K1 inhibitor -46*.
`Cc1noc(C)c1CCC(=O)NC1CCCc2c1[nH]c1c(Cl)cccc21` (stereo not drawn) gave KDM5B inh inactive and IP6K1 inhibitor -2.
For CC(C)CNC(=O)c1nc(-c2ccc(Cl)cc2)c2cnccn12 the results were KDM5B inh inconclusive and IP6K1 inhibitor 10.
COCCCNC(=O)CN1CCCc2nc(C3CC3)ncc2C1=O was read as KDM5B inh inactive and IP6K1 inhibitor 3.
For CC(NC(=O)COc1ncnc2ccc(Br)cc12)c1ccccc1 (stereo not drawn) the results were KDM5B inh inactive.
Screening Fc1ccccc1-c1cc2c(cn1)CN(Cc1cccnc1)CCN2 returned KDM5B inh 32µM* and IP6K1 inhibitor -16.
For Cc1cnc2c(C(=O)N[C@H](C3CCNCC3)C3CC(O)C3)cnn2c1 (stereo partly drawn) the results were KDM5B inh 32µM* and IP6K1 inhibitor -1.
`CN1CCCCC12Cc1ccccc1CN(C(=O)c1ccccc1)C2` (stereo not drawn) gave KDM5B inh 56µM* and IP6K1 inhibitor -6.
For CC(=O)Nc1ccc(CN2CC3(C2)C(=O)N(Cc2cccc(Cl)c2)C(=O)[C@@H]2C[C@@H](O)CN23)cc1 the results were KDM5B inh inactive and IP6K1 inhibitor -8.
Screening CN(CCc1ccncc1)C(=O)CCc1ccnc(N2CCCC2)c1 returned KDM5B inh inconclusive and IP6K1 inhibitor -6.
CCCn1c(SCCC(=O)O)nc2c1c(=O)[nH]c(=O)n2C was read as KDM5B inh inactive.
COc1cccc(CCNC(=O)c2c(C)noc2-c2ccc(OC(F)(F)F)cc2)c1 was read as KDM5B inh inactive and IP6K1 inhibitor 7.
Screening Cc1noc(C)c1-c1cc(-c2ccccc2C(F)(F)F)cn2cncc12 returned KDM5B inh 40µM* and IP6K1 inhibitor -7.

Screens: PubChem, National Center for Advancing Translational Sciences (NCATS)
